PubChem BioAssay

Experiment: inhibition of PAO1 biofilm formation – strain PAO1, LB-PBS medium, absorbance 600 nm, primary screen (AID 1176); note: test concentration not given here
Conditions: P. aeruginosa PAO1 growth/biofilm, A600, 12 h; higher = more signal; call rule not given here

z-score, inactive:
CCOC(=O)C[C@H]1[C@H](OC(=O)c2ccc(-c3ccccc3)cc2)[C@@H](NC(=O)C2CCCCC2)c2cc(OCCCO)ccc2N1C(=O)c1ccccc1 0.656
COCCCNC(=O)[C@@]1(Sc2ccc(C)cc2)CC(=O)N(Cc2cc(C(F)(F)F)cc(C(F)(F)F)c2)[C@@H]1c1ccc(CO)cc1 0.158
CCCC[C@@H]1C[C@H]1[C@@H](NC(=O)c1cccnc1)c1ccc(-c2ccccc2)cc1 -0.0982
O=C1O[C@@H](c2ccccc2)[C@@H](c2ccccc2)N2[C@@H](c3ccc(O)cc3)[C@]3(C(=O)Nc4ccc(C#CCCO)cc43)[C@@H](C(=O)Nc3nc4ccccc4s3)[C@H]12 0.513
O=C(O)[C@]1(Cc2ccccc2)N=C(c2ccc(OCCCO)cc2)O[C@@H]1c1ccccc1 -0.912
Cc1ccc(S[C@]2(C(=O)NCc3ccccc3)CC(=O)N(C(C)C)[C@@H]2c2ccc(CO)cc2I)cc1 -0.0807
Cc1ccc(C(C)CC(O)C2C=CC3C(=O)N(c4ccccc4)C(=O)C3N2Nc2ccc(C(C)C)cc2)o1 (stereo not given) 1.5
C=CC[C@]12N=C(c3ccc(OCCCO)cc3)O[C@H]1c1ccccc1N(C)C2=O 0.345
C=C(COC)/C(=C/C[C@@H](OC(=O)c1ccncc1)c1ccc(CO)o1)c1cnc2ccccc2c1 0.379
O=C1NC(=O)C2C1C=CC(C(O)c1cc(C(F)(F)F)cc(C(F)(F)F)c1)N2Nc1ccc(Cl)cc1Cl (stereo not given) 1.43
